Source: PubChem
CHX counter: Cycloheximide Counterscreen for Small Molecule Inhibitors of Shiga Toxin; max response, %; AID 2314, 2010; 300,000 compounds, 12% hits; cell reporter, cycloheximide protein synthesis inhibition counterscreen; in the data active means max response mostly above about 13%, no sharp cut-off; inactive means mostly below about 14%; further: read at 38.3 µM for the half of the compounds with a filed dose; 0% is about no effect
NS1 function inh: qHTS Assay for Inhibitors of Influenza NS1 Protein Function; Potency, µM (series often up to 46.1 µM), without a hit: top-dose activity, positive = more growth; 270,000 compounds, 0.4% hits; AID 2326, 2010; calls by dose curve; further: potency means the concentration at half of the fitted maximal effect; actives are rising curves; nearly all actives have a fitted effect of over 50% in size
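Read-out: OD600 growth recovery of NS1-expressing budding yeast. Cells grown overnight at 30C in -URA glucose medium, washed, resuspended and diluted 1:100 in 2% galactose assay medium, pH 6.0. Same strain lacking NS1 served as positive control.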
FBPA Giardia inh: qHTS Assay for Inhibitors of Fructose-1,6-bisphosphate Aldolase from Giardia Lamblia. A8B2U2. Potency, µM (top dose mostly 59.6 µM), inactives show top-dose activity, negative = inhibition, usual class: inhibitors. 290,000 compounds, 0.71% hits. purified Giardia FBPA. AID 2451, 2010; further: potency means the concentration at half of the fitted maximal effect; on the % scale 0 is the no-effect control and ±100 the full control effect; nearly all actives have a fitted effect of over 55% in size
Target sequence (A8B2U2 whole entry, looked up): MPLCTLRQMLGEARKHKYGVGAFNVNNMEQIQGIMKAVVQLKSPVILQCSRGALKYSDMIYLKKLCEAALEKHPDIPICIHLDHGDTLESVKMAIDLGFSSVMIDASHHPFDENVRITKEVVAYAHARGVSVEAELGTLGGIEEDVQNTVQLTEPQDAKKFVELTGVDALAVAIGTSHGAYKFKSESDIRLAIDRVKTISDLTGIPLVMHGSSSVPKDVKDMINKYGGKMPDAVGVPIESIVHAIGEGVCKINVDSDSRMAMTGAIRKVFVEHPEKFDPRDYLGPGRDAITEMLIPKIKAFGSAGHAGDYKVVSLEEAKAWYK
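Giardia FBPA (40 nM reagent) was preincubated 10 min at RT with compound (up to 57.5 uM final), then substrate plus GAPDH/TPI/NAD/arsenate coupling system with diaphorase/resazurin was added; resorufin fluorescence (525/598 nm) was read after 20 min.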
Shiga inhibitor: A qHTS for Small Molecule Inhibitors of Shiga Toxin. 290,000 compounds, 9.2% hits. Vero cells, Shiga toxin protein synthesis inhibition reporter. AID 2315, 2010. inhibition, % at 38.7 µM; in the data active means inhibition mostly above about 28%, no sharp cut-off; inactive means mostly below about 43%; further: 0% is about no effect
Pf growth 48h: Primary qHTS for delayed death inhibitors of the malarial parasite plastid, 48 hour incubation; P. falciparum luciferase growth in erythrocytes, 48 h; Potency, µM (highest dose often 28.7 µM), inactives show top-dose activity change, negative = inhibition, hits mostly inhibitors; 310,000 compounds, 5.9% hits; AID 504832, 2011; further: potency means the concentration at half of the fitted maximal effect; on the % scale 0 is the no-effect control and ±100 the full control effect
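Luciferase-expressing P. falciparum in infected erythrocytes (2% hematocrit, 0.1% parasitemia final) in RPMI 1640/0.5% Albumax were exposed to compound for 48 hours at 37 C, 5% CO2; growth read as luminescence.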
Pf growth 96h: Primary qHTS for delayed death inhibitors of the malarial parasite plastid, 96 hour incubation | P. falciparum luciferase reporter growth, 96 h | Potency, µM (series often up to 28.7 µM), without a hit: at the top dose activity change, negative = inhibition, actives largely listed as inhibitors | 320,000 compounds, 6.9% hits | AID 504834, 2011; further: potency means the concentration at half of the fitted maximal effect; on the % scale 0 is the no-effect control and ±100 the full control effect
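Two-generation exposure (96 h) targets delayed-death phenotype. Reporter parasites carrying integrated firefly luciferase, in red cells at 2% hematocrit and 0.05% parasitemia final, kept at 37 C, 5% CO2; luminescence loss indicates inhibition.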
* = called active by the depositor; u = inconclusive; x = not tested or not shown; [ ] = remark or other dose. The list is not random: actives were taken first. Their share in the collection is about 21%. Unless noted, the call rests on the fitted dose curve; in most records, active means well fitted curve in the direction sought with a large enough effect; inconclusive means small, poorly fitted or top-dose-only effect, or another doubt; inactive means no such curve, though single readings can be large; an effect the other way counts as inactive or inconclusive.

SMILES	CHX counter	NS1 function inh	FBPA Giardia inh	Shiga inhibitor	Pf growth 48h	Pf growth 96h
O=C(c1cccc([N+](=O)[O-])c1)N1CCN(c2n[nH]c(=O)[nH]c2=O)CC1	-4	-61%	1%	2	9%	21%
Cc1onc(-c2c(Cl)cccc2Cl)c1C(=O)N=S(C)(=O)c1ccccc1 (stereo unspecified)	1	4%	-15%	-4	u	10µM*
CC(=O)C(C)Oc1ccc2c3c(c(=O)oc2c1)CCCCC3 (stereo unspecified)	50*	-19%	-9%	83*	73%	x
O=C(Nc1ccc(N2CCN(C(=O)c3cccs3)CC2)cc1)c1ccc(Br)o1	x	x	x	x	12µM*	u
C/C=C(\C)c1nnc(NC(=O)c2ccco2)s1	15*	10%	0%	56*	100%	5%
CCCCC1(CC(=O)OC)C(=O)N(c2ccccc2)N(c2ccccc2)C1=O	-6	-14%	1%	-4	u	42%
Cc1ccc(S(=O)(=O)N2CCCCC2c2cccnc2)c(C)c1C (stereo unspecified)	0	-10%	-7%	-3	u	0.33µM*
COc1ccc(-n2c(C)nc3c(cnn3-c3ccc(C)c(C)c3)c2=O)cc1	1	-90%	-7%	-1	x	10µM*
CCc1nnc(NC(=O)Cc2ccc(S(=O)(=O)N3CCCCC3)cc2)s1	x	x	x	x	12µM*	12µM*
CCOc1cccc(OCCCCn2ccnc2)c1	-1	-2%	-16%	3	12µM*	-9%
COc1cc(CNCCc2ccc(S(N)(=O)=O)cc2)ccc1OCC(=O)NC(C)(C)C	1	-6%	-7%	-3	-17%	13µM*
CSc1nnc(-c2sccc2OCc2ccccc2)n1C	-4	-12%	0%	-12	-4%	18%
COc1cccc(C2=NN(C(=O)c3ccco3)C(c3ccco3)C2)c1 (stereo unspecified)	29*	-22%	x	72*	-3%	-23%
Cc1cc2cc3c(cc2nc1SCC(=O)O)OCCO3	-1	-52%	4%	-2	22%	u
O=C(CC(SCCO)c1ccc2c(c1)OCO2)c1ccco1 (stereo unspecified)	48*	-9%	2%	123*	58%	15%
Cn1cccc1Cc1nnc(SCC(N)=O)n1CCc1ccccc1	-3	-9%	2%	-13	2%	u
CC(=O)c1ccc2c(c1)N(C)c1ccccc1S2	15*	-3%	0%	15*	23%	10%
CCOc1ccc(CN2CCN(Cc3c(C)nn(CC)c3C)CC2CCO)cc1 (stereo unspecified)	-2	-1%	-2%	6	-18%	14%
CNC(=S)NC1CC2CCCC(C1)N2Cc1ccco1 (stereo unspecified)	5	13%	-4%	-2	12%	34%
CCCCC(=O)N1CCN(c2nc3ccc(F)cc3s2)CC1	12	-25%	x	35*	167%	-18%
COc1ccccc1C1CC(c2c(-c3ccccc3)c3cc(Cl)ccc3[nH]c2=O)=NN1S(C)(=O)=O (stereo unspecified)	-3	26%	x	14	12µM*	u
CC(C)CNC(=S)NC1CC2CCCC(C1)N2Cc1cccs1 (stereo unspecified)	-1	-5%	2%	10	13µM*	3.7µM*
C=C1C(=O)O[C@@H]2C[C@@H](C)[C@@H]3C=CC(=O)[C@@]3(C)[C@@H](OC(C)=O)[C@H]12	-8	-4%	0%	-11	2.1µM*	2.9µM*
CCC(=O)NC(=S)Nc1cccc(NC(=O)c2ccco2)c1	0	-1%	1%	-9	2%	u
O=C(NNC(=S)Nc1ccc(Br)cc1)c1ccccc1Br	11	-28%	18%	72	46%	9.3µM*
SMILES	CHX counter	NS1 function inh	FBPA Giardia inh	Shiga inhibitor	Pf growth 48h	Pf growth 96h
CCN1C(=O)/C(=C/c2ccc(C)o2)N(C)C1=S	16*	-47%	-11%	11	35%	-18%
Nc1nnc(SCC(=O)N2CCc3ccccc32)n1-c1ccccc1	-1	-4%	-1%	7	1%	-3%
CC(=O)Nc1ccc(N=Cc2ccc(OCc3ccccc3)cc2)cc1	35*	-19%	-8%	68*	4%	11%
COc1cc(S(=O)(=O)N2CCCN(C)CC2)ccc1NC(C)=O	-3	2%	x	15	1%	23%
Nc1nc2c(F)cccc2s1	10	0%	1%	-12	15%	0%
O=C1C2C3C=CC(CC3)C2C(=O)N1c1ccc(Cl)cc1Cl (stereo unspecified)	1	-4%	4%	-8	0%	u
C/C(=N/NS(=O)(=O)c1ccc(Br)cc1)c1ccc(NC(=O)c2ccc(C)o2)cc1	48*	-76%	0%	78*	43%	67%
CC(=O)N[C@H]1CSSC[C@@H](C(=O)N2CCC[C@H]2C(=O)N2CCC[C@H]2C(=O)N[C@@H](CCCCN)C(=O)N[C@@H](CC(=O)O)C(N)=O)NC(=O)CNC(=O)[C@H](Cc2c[nH]c3ccccc23)NC(=O)[C@H](CCCNC(=N)N)NC(=O)[C@@H](Cc2ccc3ccccc3c2)NC(=O)[C@H](Cc2cnc[nH]2)NC(=O)[C@H](CCC(=O)O)NC1=O	-6	x	3%	-12	x	x
CCNC(=S)N/N=C(\C)c1ccc(Cl)s1	-2	-33%	4%	-16	u	u
O=c1[nH]cc(F)c(=O)[nH]1	-1	-34%	-5%	0	6.6µM*	4.7µM*
CC(C)CC(=O)Nc1c2c(nn1-c1ccc(F)cc1)CS(=O)C2 (stereo unspecified)	24*	-8%	4%	19	u	22%
CCOC(=O)C1(Cc2ccccc2C(F)(F)F)CCN(C2CCC2)CC1	-3	-3%	2%	-3	u	u
COc1cc(/C=C/C(=O)NCc2nc3ccccc3[nH]2)cc(OC)c1OC	9	0%	0%	-4	u	u
CCN(CC)CCCNc1cc(C)nc2cc(-c3cccs3)nn12	-2	-1%	5%	-9	u	-25%
Cc1ccc(/C=C(\C#N)c2nc3ccccc3[nH]2)s1	49*	-57%	-9%	53*	u	1.7µM*
Cc1cccc(N=Nc2c(O)[nH]c3ccc(Br)cc23)c1	39*	0%	-4%	31*	44%	6%
Cc1ccc(CCC(=O)Nc2ccc(N(C)C)cc2)o1	31*	22%	17%	54*	34%	58%
COc1ccc(CN(Cc2ccc(C(=O)O)cc2)C(=S)Nc2ccc(C)cc2)cc1OC	9	x	-21%	-9	15%	0%
CCOc1ccc(NC(=S)NNC(=O)c2ccc(Br)cc2)cc1	3	x	22%	-6	u	-34%[5.75 µM]
O=C(NNc1nc2c(F)cccc2s1)c1ccc(F)cc1	12	x	1%	9	u	u
O=C(O)CCCSc1nccn1-c1ccccc1	13	1%	11%	-11	-5%	11%
Cn1c(=O)oc2cc(S(=O)(=O)Nc3ccc4c(c3)OCCO4)ccc21	16	-16%	11%	42	u	7%
CN1CCN(S(=O)(=O)c2cccc(C(=O)N(Cc3nnc(-c4ccccc4Cl)o3)C3CC3)c2)CC1	1	1%	x	14	u	15µM*
Cc1cccc(Nc2nc(N)c([N+](=O)[O-])c(NCc3ccco3)n2)c1	-3	25%	-8%	21	u	u
O=C(Nc1cc(C(F)(F)F)cc(C(F)(F)F)c1)Nc1cnn(-c2ccc([N+](=O)[O-])cc2)c1C(F)(F)F	1	1%	1%	5	1.9µM*	u
COC(=O)C1=NN(C(=O)c2cccc(Cl)c2)C(O)(C(C)(C)C)C1 (stereo unspecified)	51*	-30%	25%	92*	11%	39%
